Among the data in ChEMBL document CHEMBL4513216, “Probing the Open Global Health Chemical Diversity Library for Multistage-Active Starting Points for Next-Generation Antimalarials” (ACS Infect Dis, 2020) are INHIBITION values, retold here.

In all, about 68,000 compounds went through this assay and about 2,700 (4%) showed an effect of 50% or more. Many of the other results were omitted from the sample, so strong results are more common in it than they were.

The test system of this test is Plasmodium berghei. The test can be described thus: Screen against P. berghei liver stage (PbLuc), transformed with Luciferase, at 2uM. As to conditions: tested at 2 uM. Type of test: functional, HepG2.
As for `Cc1cc(CN(C)C2CCCN(Cc3noc(C4CC4)n3)C2)no1` (configuration not stated), the INHIBITION is on record as 28.65%.

Consider `CCN1CCN(C2CCN(Cc3ccc(Cl)s3)CC2)C1=O`, for which the INHIBITION is 18.52%.

For `Cc1[nH]c2cc(C3CCN(C(=O)c4ccccn4)CC3)nn2c(=O)c1C`, the INHIBITION was 9.9%.

Consider `Cc1ccc(NC2CCN(C(=O)c3cccnc3O)CC2)nn1`, for which the INHIBITION is -31.57%.

For `CC(NC(=O)NCC1(c2ccc(F)cc2)CC1)c1nncn1C` (configuration not stated), the INHIBITION was -7.13%.

With `Cc1n[nH]c(CN2CCN(c3ncnc4scc(C)c34)CC2)c1Cl`, the INHIBITION is reported as 74.18%.

With `CCOc1ccc(C(=O)NCCCNc2ncccn2)cc1`, the INHIBITION came out at 50.59%.

On to `CC(C)N1CCC(c2nc3ccc(-c4ccnn4C)cn3n2)CC1`, for which the INHIBITION is on record as 51.94%.

On to `O=C(CC1CC1)N1CCC2(COCc3cnc(N4CCOCC4)nc32)C1` (configuration not stated), for which the INHIBITION was 51.72%.

With `Cc1cc(C(=O)N2CCCS2(=O)=O)c(C)o1`, the INHIBITION turned out to be -15.41%.

For the compound `O=C(Nc1ccccc1)N1CCN(Cc2noc(C3CC3)n2)CC1`, the INHIBITION was 31.7%.

With `Cc1ccccc1N1CCN(c2ccncn2)C(C)C1` (configuration not stated), the INHIBITION came to -90.79%.

For `CN1[C@H](CN2CCCC2)C[C@@H]2CN(C(=O)Cc3cccs3)CC[C@@H]21`, the INHIBITION is 10.62%.

Consider `CCS(=O)(=O)c1ccc2oc([C@H]3CCN(Cc4ccncc4)C3)nc2c1`, for which the INHIBITION is 61.7%.

`Cc1nc(NCc2ccc(C)o2)cc(C2CCNCC2)n1`: the INHIBITION is given as 7.42%.

Consider `CCN1C[C@@H]2[C@@H](OC)CCN(C(=O)c3cc(C)nn3CC)[C@@H]2C1`, for which the INHIBITION turned out to be 66.46%.

Take `Cc1ccc(-n2cnnn2)cc1NCC(=O)Nc1cc(F)ccc1F`: the INHIBITION is recorded as 19.95%.

As for `COCC[C@]1(O)CCN(Cc2nc(C)c(C)s2)C[C@H]1C`, the INHIBITION is recorded as 11.48%.

Turning to `CCN(CCc1nccs1)C(=O)c1ccco1`, the INHIBITION is given as 44.23%.

With `Cc1ncccc1OC1(C(=O)NCCc2ccccn2)CCNCC1`, the INHIBITION amounted to 17.94%.

As to `Cc1ccc2cc(C(=O)N3CCC(O)(C(F)(F)F)CC3)ccc2n1`, the INHIBITION was -13.42%.

On to `O=c1cc(CN2CCCC(CCc3c(F)cccc3F)C2)[nH]c(=O)[nH]1` (configuration not stated), for which the INHIBITION is -21.63%.

`Cc1cc(CNc2ccnn2C)ccc1-n1cncn1`: the INHIBITION is 14.93%.

Consider `O=C(C1CCCO1)N1CCC2(CC1)COCCN(Cc1ccncc1)C2` (configuration not stated), for which the INHIBITION is reported as -66.98%.

`c1ncn(CC2CCCN(Cc3noc(C4CC4)n3)C2)n1` (configuration not stated): the INHIBITION is 29.54%.

Turning to `COc1cc(C2CC(=O)Nc3c2nc2n3CCCC2)ccc1O` (configuration not stated), the INHIBITION stood at 0.1%.

As to `N#CC1(NC(=O)COC(=O)Cc2cc(Cl)c3c(c2)OCCO3)CCCC1`, the INHIBITION came to 17.14%.
